In PubChem BioAssay (NCI):
Where “and” joins values, the source holds several entries; their conditions need not be identical. Equal entries are not always repeated. About 79,000 compounds went through this panel and 15% of them were active in at least one assay; those are over-represented in the sample as a whole. A number with no mark means an inactive call. Calls of active or inactive are those of the source. Cut-off read from the data, not from the text of the source: active = growth inhibition above about 70%; inactive = the rest.

Experiments:
[1] = NCI Yeast Anticancer Drug Screen. Data for the rad50 strain (AID 155);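 note: 0% = growth of vehicle-only cultures of the same strain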; conditions: S. cerevisiae rad50 strain growth inhibition, active compounds read high; at 50.0 µM unless noted
Method in brief: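 DNA repair mutant yeast, compound exposure, growth read-out; inhibition is taken relative to vehicle.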

[2] = NCI Yeast Anticancer Drug Screen. Data for the mec2-1 strain (AID 157); conditions: S. cerevisiae mec2-1 strain, active compounds read high; at 50.0 µM unless noted
Method in brief: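 Using mec2-1 yeast: add compound, measure growth, express inhibition versus vehicle-treated cultures.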

[3] = NCI Yeast Anticancer Drug Screen. Data for the sgs1 mgt1 strain (AID 161);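 note: 0% = growth of cultures given vehicle only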; conditions: S. cerevisiae sgs1 mgt1 strain, active compounds read high; at 50.0 µM unless noted
Method in brief: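 Percent growth inhibition was derived by comparing compound-exposed mutant yeast with vehicle-exposed cultures. The strain carries alterations in DNA damage repair.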

[4] = NCI Yeast Anticancer Drug Screen. Data for the cln2 rad14 strain (AID 165);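 note: 0% = growth equal to vehicle treated cultures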; conditions: S. cerevisiae cln2 rad14 strain, active compounds read high; at 50.0 µM unless noted
Method in brief: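 Yeast strain cln2 rad14, bearing defects in cell cycle control and DNA repair, serves as the test system; values reflect growth inhibition compared with vehicle.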

[5] = NCI Yeast Anticancer Drug Screen. Data for the bub3 strain (AID 167); conditions: S. cerevisiae bub3 mutant strain, active compounds read high; at 50.0 µM unless noted
Method in brief: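 In this screen, a yeast mutant lacking normal mitotic checkpoint function is challenged with compound. Relative growth versus vehicle gives the inhibition value.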

[6] = NCI Yeast Anticancer Drug Screen. Data for the mlh1 rad18 strain (AID 175); conditions: S. cerevisiae mlh1 rad18 strain growth inhibition, active compounds read high; at 50.0 µM unless noted
Method in brief: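 Steps: expose repair-defective yeast to compound; measure growth; express inhibition against vehicle-treated controls.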

Compound	growth inhibition [1]	growth inhibition [2]	growth inhibition [3]	growth inhibition [4]	growth inhibition [5]	growth inhibition [6]
c1ccc2nn(C3CCCO3)nc2c1 (stereo not given)	0.75%	-16.5%	-21.9%	-29.4%	3.15%	-43.5%
Cc1cc(C)cc(N(C2=NCCS2)C2=NCCS2)c1	5%	-4.55%	-2.35%	0.45%	21.9%	4.9%
NNc1nc(NCc2ccco2)c2[nH]cnc2n1	-10%	-7.95%	1.5%	2.45%	2.5%	12.8%
OCc1ccc(Cl)c(Cl)c1	-4.15%	-11.9%	0.1%	8.15%	2.8%	3.3%
CCOC(=O)/C=C1\SC(C)(C)C1NC(=O)OCc1ccccc1 (stereo not given)	-73.2%	-30.5%	-6.15%	-18.1%	-0.2%	-15%
O=C1CN(c2cccc(C(F)(F)F)c2)C(=O)CN1/N=C/c1cccnc1	-28.4%	-5.2%	10.8%	-4.35%	27.9%	-8.45%
CCOC(=O)C(C#N)(CC(=O)OC)C(c1cccc2ccccc12)c1cccc2ccccc12 (stereo not given)	10.9%	-12.7%	12.7%	21%	-7.15%	13.8%
COc1cccc(-c2cc(=O)c3cc(N4CCOCC4)ccc3[nH]2)c1	-35.9%	-27.9%	-22.9%	-2%	-40.9%	-58.2%
Cc1ccc(C)n1CCCCCCCn1c(C)ccc1C	-24.7%	-3.5%	5.15%	-22.8%	25.1%	-9.8%
O=C(O)C(C(=O)N(c1ccccc1)c1ccccc1)c1ccccc1 (stereo not given)	9.8%	-1.05%	21.5%	-51.9%	18.7%	9.75%
c1ccc2nc3c(cc2c1)c1c(c2ccccc23)CCCC1	11.2%	-10.5%	20.4%	-25.4%	-14.6%	22.9%
O=C(N/N=C/c1ccc(O)cc1)C(c1ccccc1)N1CCCCC1 (stereo not given)	5.85%	-7.05%	-7.4%	-18.8%	3.05%	-5.3%
O=C(CCC(=O)Nc1ccc(Cl)c(Cl)c1)Cc1nc2ccccc2o1	-8.25%	-24.4%	-11.2%	18.6%	-13.7%	1.1%
O=C(O)CC(C(=O)O)C(Cc1ccccc1)c1ccccc1 (stereo not given)	-10.2% and 22.4%	-4.25% and 10.9%	0.35% and 10.1%	-0.05% and 5.95%	-1.6% and 10.1%	-3.15% and -6.55%
CCOC(=O)Cc1nc2ccccc2[nH]1	4.4%	-7.85%	-13.2%	-103%	-12.2%	-3.2%
CC(/C(=N/O)c1ccccc1)N1C(=O)c2ccccc2C1=O (stereo not given)	-31.1%	-12.9%	-4.5%	-27.1%	-3.95%	5.7%
Nc1nc2c(c(=O)[nH]1)N(C=O)C(CCNc1ccc(C(=O)NC(CCC(=O)O)C(=O)O)cc1)CN2 (stereo not given)	5.35%	-12.2%	2.55%	-12.6%	9%	3.25%
C/C(=N\O)C(=O)c1ccc(C)cc1	-0.05%	-12.7%	2.2%	-30.6%	-22.7%	-8.7%
COc1ccc(OC2OC(CO)C(O)C(O)C2O)cc1 (stereo not given)	8.9%	-0.1%	-4.3%	18.1%	6.5%	-50.6%
CCOC(=O)CCN(CCC(=O)OCC)N(C)C	2.55%	-6.45%	-4.6%	-8.85%	5.8%	2.8%

Compound	growth inhibition [1]	growth inhibition [2]	growth inhibition [3]	growth inhibition [4]	growth inhibition [5]	growth inhibition [6]
CC1Sc2ccccc2-c2[nH]c3ccccc3c21 (stereo not given)	32.8%	49%	16%	5%	31.7%	66.1%
CCc1nc(N)nc(N)c1-c1ccc(NC2CCCCC2)c([N+](=O)[O-])c1	10.3%	14.2%	16.1%	17.9%	-6.05%	27.1%
NC(=S)N/N=C\c1cccc(O)c1O	2.9%	25.1%	21%	7%	13.4%	12.7%
Cc1ccccc1C(=O)c1cccc2cccc(C(=O)c3ccccc3C)c12	13%	0.75%	-10.8%	7.8%	10.8%	1.15%
COc1cccc(/C=C/c2ccnnc2)c1	4.3%	-2.8%	-7.55%	-7.65%	16.9%	-3.85%
OCCCCC1CCCc2ccccc21 (stereo not given)	17.3%	16.1%	3.15%	-4.55%	-1.85%	-3.45%
CCCC(=O)N(C(C)C)C(C)C	11.2%	22%	12.5%	6.6%	8.5%	8.8%
C[C@H](CCC1=NCCN1)[C@H]1CC[C@H]2[C@@H]3CC[C@@H]4C[C@H](O)CC[C@]4(C)[C@H]3CC[C@]12C	91.6% (active)	92.8% (active)	91.2% (active)	91.6% (active)	91.1% (active)	91% (active)
C#CCC(C(=O)OC)N(CC)CC (stereo not given)	25.6%	-21.9%	41.4%	0.55%	46.1%	33.7%
O=C(O)/C(=C/c1cccs1)c1ccc(F)cc1	19.1%	12.2%	15%	28.9%	-3.2%	3.75%
COc1ccc(/C(C)=C\C(=O)O)c(O)c1OC	5.9%	6.85%	-4.65%	3.55%	22.1%	7.8%
COc1cc(OC)cc(C(=O)CC(=O)c2cc(OC)cc(OC)c2)c1	-49.6%	-38.3%	-69%	-7.9%	-33.4%	-26.1%
CCc1ccc(NS(=O)(=O)c2ccccc2[N+](=O)[O-])cc1	31.9%	42.6%	61.8%	25.3%	50.9%	65.5%
CN(C)C1=NS(=O)(=O)c2ccccc21	-0.75%	1%	-7.25%	-40.3%	6.35%	2.9%
Cc1ccc(S(=O)(=O)/N=S(/Cc2ccccc2)c2c(C)cccc2C)cc1 (stereo not given)	20.9%	2.65%	20.6%	17.6%	-0.75%	3.3%
Cc1cc(N(CCC#N)CCC#N)ccc1N=Nc1ccc(S(N)(=O)=O)cc1	-39.6%	-9.45%	-12.4%	3.65%	0.55%	0.8%
O=S1(=O)C(c2cccc(F)c2)=C(O)c2cc3ccccc3nc21	15.8%	5.45%	11.6%	-20.6%	-23.8%	9.45%
CC(C)CCO/N=C(\N)N=C(N)N	-17.4%	-5.8%	14.3%	2.7%	-1.75%	-1.9%
CC(CC(=O)c1ccccc1)[N+](=O)[O-] (stereo not given)	-10.6%	-6.35%	-3.3%	-12.6%	-7.85%	15.8%
CC1=NCC23CC(=O)C4C(CCC5(C)CC(O)CCC45C)C2CCC13 (stereo not given)	0.85%	-0.95%	7.6%	-36.6%	20.4%	1.9%
